Experimental findings from the supplement of paper PMC6522484 are described below.

± gives the standard deviation of the averaged measurements.

The test relates to SW480. Description: cell viability (CellTiter-Glo) relative to plate median (fraction of plate median); higher = more viable cells. The conditions noted are these: 10 µM; treatment time 24 h; reporter: 7TFP. The essentials:
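In 384-well plates, colorectal cancer lines with stable lentiviral 7TFP or TCF4/Wnt firefly luciferase reporters were seeded and, 24 h later, given kinase inhibitor library compounds at a final 10 µM for 24 h. A Tecan F500 reader measured firefly luciferase on one plate and CellTiterGlo on a parallel plate. Reported figures are two-replicate means of well signals normalised to the plate median, computed additively in webcellHTS2 without log transformation.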
A general note: ATP-based viability assays read luminescence as a measure of living cells.
On to `CCC[C@H](NC(=O)/C(C#N)=C/c1cccc(Br)n1)c1ccccc1`, for which the cell viability came to 0.826 ± 0.11.

In turn, `CCS(=O)(=O)c1cccc(-c2cc(C(=O)NC3CCN(C)CC3)c(C)c3[nH]c4ncc(C)cc4c23)c1` registered a cell viability of 0.965 ± 0.026.

Compound `CC(C)n1nc(-c2ccc3oc(N)nc3c2)c2c(N)ncnc21` returned a cell viability of 1.04 ± 0.072.

The compound `COc1cc2c(N3CCN(C(=O)Nc4ccc(OC(C)C)cc4)CC3)ncnc2cc1OCCCN1CCCCC1` [Tandutinib (MLN518)] showed a cell viability of 1.11.

`O=C1NC(=O)C(c2ccccc2[N+](=O)[O-])=C1Nc1ccc(O)c(Cl)c1` came in with a cell viability of 0.859 ± 0.072.

For `COc1cccc(-c2cc(=O)c3ccccc3o2)c1N`, the cell viability was 1 ± 0.023.

The compound `Cc1ccc(NC(=O)c2ccc(CN3CCN(C)CC3)cc2)cc1Nc1nccc(-c2cccnc2)n1` [Imatinib (Gleevec)] showed a cell viability of 0.986 ± 0.011.

Consider `COc1cc2c(Nc3ccc(NC(=O)c4ccccc4)cc3)ncnc2cc1OCCCN1CCOCC1`, for which the cell viability was 1.11 ± 0.021.

In turn, `CC(C)CC(=O)Nc1n[nH]c2c1CN(C(=O)C1CCN(C)CC1)C2(C)C` returned a cell viability of 1.32 ± 0.071.

Compound `CNC(=O)Nc1ccc(-c2nc(N3CC4CCC(C3)O4)c3cnn(C4CCC5(CC4)OCCO5)c3n2)cc1` registered a cell viability of 1.16 ± 0.028.

As to `CCOc1cc2ncc(C#N)c(Nc3ccc(OCc4ccccn4)c(Cl)c3)c2cc1NC(=O)/C=C/CN(C)C` [Neratinib (HKI-272)], the cell viability was 0.541 ± 0.72.

In the case of `N#CCNC(=O)c1ccc(-c2ccnc(Nc3ccc(N4CCOCC4)cc3)n2)cc1`, the cell viability was 1.09 ± 0.035.

On to `Cc1ncc(-c2ccnc(Nc3ccc(S(C)(=O)=O)cc3)n2)n1C(C)C`, for which the cell viability is 1.47 ± 0.05.

On to `O=C(O)c1ccc2c(c1)nc(Nc1cccc(Cl)c1)c1ccncc12` [cx-4945 (Silmitasertib)], for which the cell viability was 1 ± 0.092.

In the case of `CC(=O)Nc1cccc(-n2c(=O)n(C3CC3)c(=O)c3c(Nc4ccc(I)cc4F)n(C)c(=O)c(C)c32)c1`, the cell viability came to 1.19 ± 0.042.

Turning to `Nc1ncnc2c1c(-c1cccc(OCc3ccccc3)c1)cn2C1CC(CN2CCCC2)C1` (stereo unspecified), the cell viability came out at 0.952 ± 0.15.

Compound `COc1cc2c(Oc3ccc(NC(=O)C4(C(=O)Nc5ccc(F)cc5)CC4)cc3F)ccnc2cc1OCCCN1CCOCC1` registered a cell viability of 1.03 ± 0.13.

In turn, `CCN1CCN(c2ccc(Nc3cc(N(C)C(=O)Nc4c(Cl)c(OC)cc(OC)c4Cl)ncn3)cc2)CC1` yielded a cell viability of 0.921 ± 0.033.

In turn, `Cc1[nH]c(/C=C2\C(=O)Nc3ccccc32)c(C)c1CCC(=O)O` had a cell viability of 0.96 ± 0.044.

Compound `CN1CCN(c2ccc3nc(-c4c(N)c5c(F)cccc5[nH]c4=O)[nH]c3c2)CC1` [Dovitinib Dilactic acid (TKI258 Dilactic acid)] displayed a cell viability of 1.17 ± 0.035.

`Cc1[nH]c(/C=C2\C(=O)Nc3ccc(S(=O)(=O)Cc4c(Cl)cccc4Cl)cc32)c(C)c1C(=O)N1CCC[C@@H]1CN1CCCC1`: the cell viability was found to be 0.798 ± 0.34.

In turn, `COc1cc(Nc2ncc(F)c(Nc3ccc4c(n3)NC(=O)C(C)(C)O4)n2)cc(OC)c1OC` [R406(free base)] had a cell viability of 0.968 ± 0.037.

The compound `Cc1ccc(F)c(NC(=O)Nc2ccc(-c3cccc4[nH]nc(N)c34)cc2)c1` [Linifanib (ABT-869)] had a cell viability of 0.883 ± 0.042.

`N#CC(=C(/N)Sc1ccccc1N)/C(C#N)=C(\N)Sc1ccccc1N` came in with a cell viability of 1.06 ± 0.05.

`c1cncc(CN2CCC(n3ncc4c(N5CCOCC5)nc(-c5ccc6[nH]ccc6c5)nc43)CC2)c1` came in with a cell viability of 1.19 ± 0.078.

In the case of `CCn1c(-c2nonc2N)nc2c(C#CC(C)(C)O)ncc(OC[C@H]3CCCNC3)c21`, the cell viability was 1.04 ± 0.05.
